Where “and” joins values, the source holds several entries; their conditions need not be identical. Identical values can stand only once.
Key:
Assay in all cases: cell viability relative to vehicle control; higher = less cytotoxic
Conditions in all cases: 10 µM
[1] = system: K562
Summary of the method: (§1)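 CRISPR-edited mutant clones and isogenic wild-type clones from four leukaemia lines were screened against Selleck bioactive, kinase and epigenetic probe libraries, with identity-inconsistent compounds excluded. Each compound was acoustically dispensed at a single 10 µM dose into 384-well plates holding 2000 cells in 50 µL medium per well. After 48 h the supernatant was removed and CellTiter-Glo luminescence was read. Viability was expressed as percent of the on-plate vehicle control and analysed in Genedata Screener.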

[2] = system: MARIMO
Summary of the method: as §1

[3] = system: MOLM14
Summary of the method: as §1

[4] = system: OCI-AML2
Summary of the method: as §1

SMILES	cell viability ([1]; SRSF2 genotype: SRSF2 P95H/wt)	cell viability ([1]; SRSF2 genotype: SRSF2 wt/wt)	cell viability ([2]; SRSF2 genotype: SRSF2 P95H/wt)	cell viability ([2]; SRSF2 genotype: SRSF2 wt/wt)	cell viability ([3]; SRSF2 genotype: SRSF2 P95H/wt)	cell viability ([3]; SRSF2 genotype: SRSF2 wt/wt)	cell viability ([4]; SRSF2 genotype: P95H/wt)	cell viability ([4]; SRSF2 genotype: wt/wt)
CCNC(=O)c1noc(-c2cc(Cl)c(O)cc2O)c1-c1ccc(OC)cc1	20.7% and 32.8%	25.5%	31.9%	25.1%	2.02%	2.25%	16.2%	20.2%
CC(C)c1cccc(O)c(=O)c1	87.6% and 88.1%	83.2%	79.5%	70.3%	93.5%	96.4%	59.6%	59.8%
CC1(C)CC[C@]2(C(=O)O)CC[C@]3(CO)C(=CC[C@@H]4[C@@]5(C)C[C@H](O)[C@H](O[C@@H]6O[C@H](CO)[C@@H](O)[C@H](O)[C@H]6O)[C@@](C)(C(=O)O)[C@@H]5CC[C@]43C)[C@@H]2C1 [Tenuifolin]	102% and 96.9%	105%	104%	112%	99.4%	108%	102%	103%
CC1(C)C=C(CN2C/C(=C\c3ccc(F)cc3)C(=O)/C(=C/c3ccc(F)cc3)C2)C(C)(C)N1O	1.83% and 3.61%	1.04%	0.52%	1.15%	0.27%	0.28%	0.24%	0.32%
Cc1cc(C(N)=O)ccc1-n1c(CCC(=O)O)ccc1-c1ccc(-n2ccnc2)cc1	101% and 109%	108%	105%	98%	105%	108%	109%	124%
Cc1ccc(-n2nc(C(C)(C)C)cc2NC(=O)NCc2cc(F)ccc2Oc2ccc3c(cnn3CCO)c2)cc1 [Pexmetinib (ARRY-614)]	17.1% and 26.4%	23.6%	68%	69.4%	32.8%	25.9%	50%	54.4%
COc1cc(/C=C/c2ccc(O)c(O)c2)cc(OC)c1 [3'-Hydroxypterostilbene]	74% and 61.4%	67.4%	29.2%	39.9%	21.3%	10.6%	44.4%	44.7%
CC[C@H](C)C(=O)O[C@H]1C[C@@H](C)C=C2C=C[C@H](C)[C@H](CC[C@@H]3C[C@@H](O)CC(=O)O3)[C@H]21 [Lovastatin (Mevacor)]	86.3% and 96.8%	68.8%	74%	68.5%	82.9%	100%	64.3%	77.8%
CC/C(=C(\c1ccc(O)cc1)c1ccc(OCCN(C)C)cc1)c1ccccc1 [4-Hydroxytamoxifen]	27.4% and 32.6%	28%	55.8%	53.5%	32.9%	27.8%	22.6%	39.5%
CN1c2ccccc2C(=O)Nc2cnc(Nc3ccc(N4CCC(O)CC4)cc3)nc21	16.4% and 22.1%	15.7%	69.5%	83.9%	57.2%	39.6%	51%	49.3%

From the supplement of paper PMC10981050
